# The list is not random: actives were taken first. Their share in the collection is about 7%.
# IL-1B inflam inh: blocks inflammasome-driven IL-1 beta release; THP-1 LPS/ATP IL-1B secretion, AlphaLISA, 16 h; hits give low values; activity change, % at 57.5 µM; 4.7% of 360,000 active; AID 743279; in the data active = activity change below about -50%; inconclusive = mostly about -30% to -49%; note: % is set by controls: 0 for no effect and ±100 for the full control effect
#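 THP-1 cells pretreated 1 hr with compounds (up to 57.5 uM final), then stimulated with LPS (250 ng/mL final) plus ATP (1.25 mM final); secreted IL-1B measured by AlphaLISA after 16 hr, decreased signal indicating inhibition.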
# D3 antag: D3 dopamine receptor (human) antagonism; P35462; D3R cells, DiscoveRx beta-arrestin luminescence, antagonist mode; hits give low values; AID 652054; 2.5% of 360,000 active; max response, negative = inhibition, %; in the data active = max response below about -50%; inconclusive = no clear call, values can overlap the other calls; note: % is set by controls: 0 for no effect and ±100 for the full control effect
# Target sequence (P35462 whole entry, looked up): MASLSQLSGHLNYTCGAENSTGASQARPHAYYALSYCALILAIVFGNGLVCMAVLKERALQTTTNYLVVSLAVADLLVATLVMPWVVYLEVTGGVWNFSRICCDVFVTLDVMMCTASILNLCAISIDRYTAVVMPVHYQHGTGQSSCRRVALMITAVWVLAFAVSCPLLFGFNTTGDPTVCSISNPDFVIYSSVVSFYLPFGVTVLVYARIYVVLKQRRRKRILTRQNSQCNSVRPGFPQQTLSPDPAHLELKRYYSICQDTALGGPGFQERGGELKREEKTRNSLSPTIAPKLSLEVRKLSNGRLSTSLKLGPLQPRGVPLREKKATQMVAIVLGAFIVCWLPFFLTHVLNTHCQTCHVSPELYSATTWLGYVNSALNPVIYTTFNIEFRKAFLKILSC
#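 Cells expressing the human receptor were seeded at 1500 cells/well, incubated overnight at 37 degrees C in 5% CO2, then exposed to library compounds with dopamine controls for 90 minutes at 37 degrees C before luminescent detection.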
# ATXN2 expr inh: reduces ATXN2 reporter expression in HEK-293 cells. AID 1745845. HEK-293 ATXN2-luciferase reporter, luminescence, 24 h. 0.72% of 360,000 active. Potency, µM (titrated, usually from 57 µM), for inactives: at the highest dose activity change, negative = inhibition, actives largely listed as inhibitors; note: potency is the fitted concentration of half-maximal effect; % is set by controls: 0 for no effect and ±100 for the full control effect; nearly all actives have a fitted effect of over 55% in size
#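 ATXN2-luciferase reporter cells (luciferase flanked by upstream and downstream ATXN2 gene portions) were treated 24 h at 37 °C with compounds at up to 57 uM. SteadyGlo luminescence gave expression; GF-AFC fluorescence gave viability.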
# ATXN viability: viability counter-screen for ATXN expression inhibitors | Potency, µM (doses to about 56.7 µM), most hits filed as cytotoxic | AID 651635 | 0.49% of 400,000 active | S2 cells (HEK-293 line with an ATXN2-luciferase reporter) viability, CellTiter-Fluor protease fluorescence, 24 h; note: potency is the fitted concentration of half-maximal effect; nearly all actives have a fitted effect of over 40% in size
# D3 ag: activates the human D3 dopamine receptor | D3R DiscoveRx beta-arrestin cells, luminescence, 90 min | max activation, % | 0.58% of 410,000 active | AID 652048; in the data active = max activation above about 30%; note: 0% is about no effect
#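 Cells at 1500/well, incubated overnight, then treated with pinned compounds (dopamine as control) for 90 min at 37 degrees C. DiscoveRx reagent added for 30 - 60 minutes at room temperature; luminescence read.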
# Integrin act MD: activates integrin-mediated alleviation for muscular dystrophy; Potency, µM (doses to about 38.3 µM), inactives show at the top dose activation, most hits filed as activators; alpha7betagal myoblasts, beta-gal FDG fluorescence, 48 h; 0.064% of 350,000 active;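 note: potency is the fitted concentration of half-maximal effect; 100% = response of the positive control SU9516; nearly all actives have a fitted effect of over 60% in size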
#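 Alpha7betagal+/- myoblasts (passage 13) were plated 16-24 hr, then exposed to compounds (1:260 dilution of DMSO stock) for 48 hours at 37C. After MPER lysis, β-galactosidase reporter activity was read as FDG fluorescence (ex 480/em 540) after 30 minutes.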
# * = called active by the depositor; i = inactive; ? = inconclusive; . = not tested or not shown; [ ] = another dose, or the depositor's remark. Unless noted, calls come from the whole dose curve; as a rule, active = well fitted curve in the direction sought with a large enough effect; inconclusive = small, poorly fitted or top-dose-only effect, or another doubt; inactive = no such curve, though single readings can be large; an effect the other way counts as inactive or inconclusive.
SMILES,IL-1B inflam inh,D3 antag,ATXN2 expr inh,ATXN viability,D3 ag,Integrin act MD
Cc1ccc(-c2c[n+](CC(=O)N3c4ccccc4Sc4ccccc43)c3n2CCC3)cc1,-58*,?,-20%,i,-1,-5%
CC(C)(C)S(=O)N1Cc2cc(CO)ccc2[C@H]1CCO (stereo not given in full),45,23,9%,i,4,6%
COC(=O)c1c(-c2ccc(OC)cc2)oc2ccc(-c3ccc(OC)nc3)cc12,11,22,-13%,i,40*,22%
COC(=O)c1ccc(/C=C/c2ccc3cccc(OC(C)=O)c3n2)cc1,13,-64*,40%,i,-16,-28%
CCCc1nc2c(s1)CCc1onc(-c3ccc(Br)cc3)c1-2,38,15,11%,i,43*,18%
O=C1C=C(Nc2ccccc2)c2ccccc2C1=O,11,?,?,28µM*,-14,-46%
C=CCn1c(SCC(=O)Nc2ccc(C(=O)O)cc2)nc2scc(-c3ccccc3)c2c1=O,-13,-71*,-23%,i,-8,?
COc1ccc(OC)c(C2C(C(=O)c3sc(C)nc3C)=C(O)C(=O)N2CCN2CCOCC2)c1 (stereo not given),13,-56*,-15%,i,-9,-6%
C=CCNC(=O)c1ccc(CN2CCC(Cc3ccccc3)CC2)cc1,3,?,-9%,i,-26,-4%
CNC(=O)C1CC(=O)N(CCc2ccc(OC)c(OC)c2)C(=Nc2ccc(F)cc2)S1 (stereo not given),-77*,-3,12%,i,10,-2%
O=C(CSc1nnc(-c2ccco2)o1)N1c2ccccc2CCc2ccccc21,-62*,-14,-23%,i,-3,-27%
Cc1cc(C)c(C(=O)/C=C/C=C/c2ccccc2)c(=O)[nH]1,-79*,-13,15%,i,3,-41%
CC(C)C[C@@H](CNCC(=O)[C@H](CC(C)C)NC(=O)c1[nH]cnc1C(=O)N[C@@H](C)CN)NC(=O)c1nc[nH]c1C(=O)N[C@@H](Cc1ccccc1)C(=O)O,-24,0,-5%,i,-15,0%
CCOc1ccc(Cl)cc1-c1cc(C(=O)Nc2ccc(OC)nc2)[nH]n1,-18,0,-10%,i,1,.
CCOc1cc(CNCCO)cc(Br)c1OCc1ccc(Cl)cc1Cl,-101*,-5,20µM*,.,6,-55%
CC(=O)c1ccc(OCc2cc(C(=O)N3CC[C@@H]4CCCC[C@H]4C3)no2)cc1,-81*,-22,51%,i,-5,-31%
CN(C(=O)c1cccc(NC(=O)C2CCCN(C(=O)OC(C)(C)C)C2)c1)C1CCCC1 (stereo not given),-5,21,?,?,14,-7%
COC(=O)C1=NN(C(C)(C)CC(C)=O)C2C(=O)N(C3CCCCC3)C(=O)C12 (stereo not given),21,17,.,i,5,20%
O=C(NCCN1CCC(n2c(=O)[nH]c3ccccc32)CC1)c1ccncc1,-28,-107*,9%,i,-16,.
CCCn1nnnc1SCC(=O)N1CCOCC1,8,0,3%,i,-3,4%
C=CCN1C(=O)c2ccc(C(=O)NCC(c3ccccc3)N(C)C)cc2C1=O (stereo not given),-3,?,1%,i,-12,11%
COC(=O)[C@]1(C)N[C@H](c2ccc(SC3CCCCC3)cc2)[C@@H]2C(=O)N(C)C(=O)[C@@H]21,22,-7,6%,i,-13,0%
CCC1=C(OC(=O)N(CC)CC)N2C(=O)OC(=NCCc3c[nH]c4ccccc34)[C@]2(Cc2ccccc2)[C@H]2C1=CC[C@H]1C(=O)N(C)C(=O)[C@H]12,-53*,-18,?,?,-5,-18%
CC1CCN(CCc2nc3cc(NS(=O)(=O)c4ccc(F)cc4)ccc3n2C)CC1,11,-70*,-23%,?,1,-35%
C(=N\c1nc2ccccc2n1CCN1CCOCC1)/c1cccs1,13,-29,1%,i,0,1%
SMILES,IL-1B inflam inh,D3 antag,ATXN2 expr inh,ATXN viability,D3 ag,Integrin act MD
Cc1ccc2nc(C)c(C(=O)N/N=C/c3ccco3)cc2c1,5,-9,13%,i,1,2%
OCC1(Cc2ccc(F)cc2F)CCCN(CCCc2ccccc2)C1 (stereo not given),-55*,-11,-14%,i,-22,-43%
Cc1cc(C(=O)N/N=C/c2ccc(Cl)c([N+](=O)[O-])c2)c(C)n1-c1ccc(F)cc1,-53*,-23,-10%,i,-4,-37%
Cn1cnc2nc(Cl)nc(Cl)c21,-93*,-4,?,?,-13,0%
CN(C)S(=O)(=O)c1cccc(-n2sc3ccccc3c2=O)c1,-105*,?,-35%,?,-32,-41%
O=C(C1CCCN(S(=O)(=O)c2cccc3nonc23)C1)N1CCN(c2ccccc2)CC1 (stereo not given),-51*,4,-1%,i,7,-12%
O=C(COC(=O)C1CC2C=CC1C2)Nc1ccccc1[N+](=O)[O-] (stereo not given),2,14,17%,?,-1,-8%
COc1ccc(N(C(=O)c2snc(C(N)=O)c2N)C(C(=O)NCc2ccccc2)c2ccc(O)cc2)cc1OC (stereo not given),28,8,3%,i,0,-14%
COc1cccc(Cn2c(C(C)n3c(C)nc4ccccc43)nc3ccccc32)c1 (stereo not given),21,1,.,.,1,.
COc1ccc(-c2ccccc2)cc1NC(=O)c1ccncc1,-23,23,-3%,i,-1,23%
COc1ccc(N(CC(=O)NCc2cccs2)S(=O)(=O)c2c(C)nn(C)c2C)cc1,1,7,-1%,i,-2,4%
OCCCCNCc1cc(Br)ccc1OCc1ccccc1F,-70*,-23,-15%,i,-30,17%
COc1ccc(C(C(=O)NC2CCCCC2)N(C(=O)CCl)c2ccc(Cl)cc2)cc1 (stereo not given),-96*,-10,3.5µM*,3.2µM*,0,-61%
Nc1nc(N)c2nc(-c3ccccc3)c(N)nc2n1,41,-2,-1%,.,-13,.
O=C(CSc1n[nH]c(-c2cccnc2)n1)OC1CCCCC1,24,-2,-10%,i,2,-21%
N=c1n(CC(=O)c2cccc([N+](=O)[O-])c2)c2ccccc2n1Cc1ccccc1,-104*,6,-8%,i,2,-47%
CC(C)=CCC/C(C)=C/CNC(=O)C[C@H]1C[C@H](C(=O)N2CCOCC2)[C@@]2(C)c3[nH]c4ccc(Cl)cc4c3CCN2C1=O,-65*,-13,4%,i,-6,-14%
C/C(=N\NC(=S)NC(C)C)c1ccc2c(c1)OCCO2,-79*,-4,-2%,i,3,5%
O=C(C=Cc1ccco1)c1ccc2ccccc2c1,-65*,5,42%,?,-1,-1%
CCc1cccc(CC)c1NC(=O)COC(=O)c1ccc2c(c1)S(=O)(=O)c1ccccc1C2=O,-11,-4,-2%,i,-5,10%
COc1ccc2cc(C(c3nnnn3CCc3ccccc3)N3CCCC(C)C3)c(=O)[nH]c2c1 (stereo not given),-85*,15,-1%,?,-1,-5%
CC(C)c1ccccc1NC(=S)NC1CCN(Cc2ccccc2)CC1,?,-79*,-12%,i,-40,-18%
